From PubChem BioAssay (Tox21) come the findings set out here.

A short description of assay [1]: qHTS assay for small molecules that induce genotoxicity in human embryonic kidney cells expressing luciferase-tagged ATAD5 (AID 651632). Also: nearly all actives have a fitted effect of over 15% in size. In outline:
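ATAD5-luc HEK293T, 2,000 cells/well; cpd or DMSO pin-transferred; 16 hr, 37C/5% CO2; Amplite 30 min RT; luminescence.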

Assay [2] can be described thus: qHTS assay for small molecule disruptors of the mitochondrial membrane potential (AID 720635). Also: potency is read from the fitted curve at half-maximal effect. In outline:
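HepG2 cells exposed to compound 1 hr at 37C, then Mito-MPS dye 30 min. Ratio read of aggregate (540/590 nm) versus monomer (490/535 nm) fluorescence.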
In general terms: qHTS replaces the single test concentration by a dilution series.

Assay [3] is described as follows: qHTS assay to test for compound auto fluorescence at 590 nm (red) in HepG2 cells (AID 720674). In outline:
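HepG2 cells, 2,000 per well in MEM with 10% FBS, attached overnight at 37 C, then got 23 nL compound or DMSO. After 1 hr at 37 C, 5% CO2, red fluorescence was read at 540/590 nm against Rose Bengal sodium as reference.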

Assay [4] is described as follows: qHTS assay to test for compound auto fluorescence at 535 nm (green) in HepG2 cells (AID 720675).
Assay [5] in a line: qHTS assay to test for compound auto fluorescence at 460 nm (blue) in HEK293 cells (AID 720678). An outline of the steps: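 HEK293 cells (2,000/well, medium with 10% dialyzed FBS) attached 4-5 hr, then exposed to compound overnight at 37C, 5% CO2. Blue fluorescence read at 405/460 nm, with triamterene as reference fluorophore.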
A short description of assay [6]: qHTS assay to test for compound auto fluorescence at 590 nm (red) in HEK293 cells (AID 720679). An outline of the steps:
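HEK293 cells (2,000/well, 10% dialyzed FBS) attached 4-5 hr, then dosed with compound or DMSO and incubated overnight at 37C, 5% CO2. Red fluorescence read at 540/590 nm, Rose Bengal sodium as reference fluorophore.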

Assay [7] is described as follows: qHTS assay to test for compound auto fluorescence at 535 nm (green) in HEK293 cells (AID 720680).
The nature of assay [8]: qHTS assay to test for compound auto fluorescence at 460 nm (blue) in HEK293 cell free culture (AID 720681). An outline of the steps:
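Compounds were added to cell-free DMEM with 10% FBS and fluorescence read directly. The blue channel used 405 nm excitation and 460 nm emission, with triamterene as the reference fluorophore.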

Assay [9] in a line: qHTS assay to test for compound auto fluorescence at 535 nm (green) in HEK293 cell free culture (AID 720682). In outline:
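Green-label autofluorescence (485 nm excitation, 535 nm emission) measured on compound added to cell-free culture medium (DMEM, 10% FBS). Output is expressed relative to fluorescein.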

The nature of assay [10]: qHTS assay to test for compound auto fluorescence at 590 nm (red) in HEK293 cell free culture (AID 720683). In outline: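 Cell-free wells of DMEM with 10% FBS received compound, and intrinsic fluorescence was read at excitation/emission 540/590 nm. Values expressed as equivalence to Rose Bengal sodium.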
Assay [11] is described as follows: qHTS assay to test for compound auto fluorescence at 590 nm (red) in HepG2 cell free culture (AID 720684). An outline of the steps: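 Compound was pinned into wells holding MEM with 10% FBS and no cells, and red fluorescence was read at Ex/Em 540/590 nm. Signal is expressed as auto fluorescence equivalency relative to Rose Bengal sodium.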
The nature of assay [12]: qHTS assay to test for compound auto fluorescence at 460 nm (blue) in HepG2 cell free culture (AID 720685). An outline of the steps: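 Compound (23 nL) or DMSO pinned into cell-free MEM with 10% FBS; blue fluorescence read at 405/460 nm excitation/emission, expressed as auto-fluorescence equivalency to triamterene.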
A short description of assay [13]: qHTS assay to test for compound auto fluorescence at 535 nm (green) in HepG2 cell free culture (AID 720686).
Assay [14] in a line: qHTS assay to test for compound auto fluorescence at 460 nm (blue) in HepG2 cells (AID 720687). In outline:
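HepG2 cells in MEM with 10% FBS, attached overnight at 37 C, were exposed to compound or DMSO for 1 hr at 37 C, 5% CO2. Blue fluorescence was read at 405/460 nm, with triamterene as reference fluorophore.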

Assay [15] in a line: qHTS assay for small molecule agonists of the p53 signaling pathway - cell viability (AID 651633; calls by dose curve; also: nearly all actives have a fitted effect of over 30% in size; also: potency is read from the fitted curve at half-maximal effect). An outline of the steps: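 p53RE-bla cells were treated with compound for 16 hours at 37 C. Cytotoxicity was then measured as CellTiter-Glo luminescence after 30 min at room temperature.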
A short description of assay [16]: qHTS assay for small molecules that induce genotoxicity in human embryonic kidney cells expressing luciferase-tagged ATAD5 - cell viability (AID 651634; calls by dose curve; also: nearly all actives have a fitted effect of over 25% in size; also: potency is read from the fitted curve at half-maximal effect). An outline of the steps:
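Fluorescence from CellTiter-Fluor, reporting protease activity within live cells, served as the viability read-out. HEK293T cells carrying luciferase-tagged ATAD5 had been treated with compound for 15.5 hr at 37C.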

Assay [17] is described as follows: qHTS assay for small molecule disruptors of the mitochondrial membrane potential - cell viability (AID 720634; calls by dose curve; also: nearly all actives have a fitted effect of over 20% in size; also: potency is read from the fitted curve at half-maximal effect). In outline:
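Cells: HepG2, 2,000/well, attached overnight. Compound 1 hr, 37 C/5% CO2. +m-MPI dye, +CellTiter-Glo 30 min RT. Readout: luminescence (ATP).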

The target of assay [18] is Glucocorticoid receptor (Homo sapiens) (UniProt P04150). The assay is described as follows: qHTS assay to identify small molecule agonists of the glucocorticoid receptor (GR) signaling pathway (AID 720691; active = well fitted activation curve with a large enough effect in the signal ratio in the repeat runs, not every such curve was filed as active; the % refers to the signal ratio). In outline: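 Fluorescence intensity from LiveBLAzer B/G FRET substrate (2 h, room temperature) reports beta-lactamase expression driven by the glucocorticoid response element in GR-bla HeLa cells after 18 h compound exposure at 37 C.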
Sequence of Glucocorticoid receptor (Homo sapiens) (P04150 whole entry, looked up): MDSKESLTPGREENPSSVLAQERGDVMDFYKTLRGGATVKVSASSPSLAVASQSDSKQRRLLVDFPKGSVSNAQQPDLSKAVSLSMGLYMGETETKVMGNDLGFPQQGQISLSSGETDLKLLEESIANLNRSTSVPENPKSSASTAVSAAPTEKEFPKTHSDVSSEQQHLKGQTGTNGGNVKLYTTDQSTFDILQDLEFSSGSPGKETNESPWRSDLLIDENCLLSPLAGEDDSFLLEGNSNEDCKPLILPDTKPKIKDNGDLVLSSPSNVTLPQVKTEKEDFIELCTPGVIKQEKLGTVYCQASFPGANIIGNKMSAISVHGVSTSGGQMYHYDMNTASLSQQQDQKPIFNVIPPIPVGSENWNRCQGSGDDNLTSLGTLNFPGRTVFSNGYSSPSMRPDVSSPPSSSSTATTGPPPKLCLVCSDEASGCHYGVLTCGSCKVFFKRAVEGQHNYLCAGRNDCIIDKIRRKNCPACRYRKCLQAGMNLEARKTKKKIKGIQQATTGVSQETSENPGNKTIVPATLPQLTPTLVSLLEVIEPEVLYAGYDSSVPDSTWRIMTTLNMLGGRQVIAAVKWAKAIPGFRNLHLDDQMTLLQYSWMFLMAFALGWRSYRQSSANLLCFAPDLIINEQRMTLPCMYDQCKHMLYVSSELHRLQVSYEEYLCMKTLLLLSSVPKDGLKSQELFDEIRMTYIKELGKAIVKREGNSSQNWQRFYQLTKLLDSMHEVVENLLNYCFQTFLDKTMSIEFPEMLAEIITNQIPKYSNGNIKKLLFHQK

SMILES strings stand for the structures. Unmarked numbers belong to inactive results. Results filed as inconclusive are left out. Activity calls are given as the source filed them. Unless noted, calls follow the shape of the dose curve; as a rule, active = well fitted curve in the direction sought with a large enough effect in the repeat runs; inconclusive = weak or mixed curves; inactive = no such curve, though single readings can be large; an effect the other way counts as inactive or inconclusive.
% is scaled to controls: 0 for no effect and ±100 for the full control effect.

Take `CC(C)[C@H](C(=O)OC(C#N)c1cccc(Oc2ccccc2)c1)c1ccc(OC(F)F)cc1` (stereo not given in full): the Potency entry in assay [1], in [5], in assay [8], in assay [12] and in [14] was “inactive” each time. Besides, the Potency in assay [2] was 17.2 µM (active). For the same compound, the call in [3], in assay [4], in assay [6], in assay [7], in [9] and in assay [10] was inactive. The outcome in [11] and in assay [13] was inactive.
With `C[C@@H]1CC[C@@]2(OC1)O[C@H]1[C@@H](O)[C@H]3[C@@H]4CC[C@H]5C[C@@H](O[C@@H]6O[C@H](CO)[C@H](O[C@@H]7O[C@H](CO)[C@@H](O)[C@H](O[C@@H]8OC[C@@H](O)[C@H](O)[C@H]8O)[C@H]7O[C@@H]7O[C@H](CO)[C@@H](O)[C@H](O[C@@H]8O[C@H](CO)[C@@H](O)[C@H](O)[C@H]8O)[C@H]7O)[C@H](O)[C@H]6O)[C@H](O)C[C@]5(C)[C@H]4CC[C@]3(C)[C@H]1[C@@H]2C`, the Potency in assay [15] was 23 µM (active); in assay [16], 64.9 µM (active); in assay [17] it was 18.3 µM (active); in [2], 4.59 µM (active). Besides, the compound was called inactive in assay [3], in [4], in assay [6], in assay [7], in assay [9] and in assay [10]. Besides, the outcome in assay [11] and in assay [13] was inactive. The Potency entry in assay [5], in [8], in [12] and in assay [14] was “inactive” in each case.
Consider `Oc1ccc(C(=C(Cl)Cl)c2ccc(O)cc2)cc1`, for which the Potency result in assay [1], in [5], in assay [8], in assay [12] and in assay [14] was “inactive” throughout. For the same compound, the Potency in assay [2] is 17.2 µM (active). Also, the outcome in [3], in [4], in [6], in assay [7], in [9] and in assay [10] was inactive. The outcome in assay [11] and in assay [13] was inactive.
Consider `CCOP(=O)(NC(C)C)Oc1ccc(SC)c(C)c1` (stereo not given), for which the result in assay [3], in assay [4], in [6], in assay [7], in assay [9] and in [10] was inactive. The result in assay [11] and in assay [13] was inactive. Besides, the Potency result in assay [5], in assay [8], in assay [14] and in assay [18] was “inactive” in each case.
In the case of `CN(C)C(=S)S`, the Potency entry in assay [16], in [17], in [2], in assay [5], in [12] and in assay [14] was “inactive” in each case. In addition, the compound was called inactive in [3], in assay [4], in [6], in [7], in assay [9] and in [10]. The outcome in assay [11] and in assay [13] was inactive.
For `N#C/C=C/C#N`, the Potency result in assay [15], in assay [17], in assay [8], in [12], in assay [14] and in assay [18] was “inactive” in each case. Moreover, the outcome in assay [3], in assay [4], in [6], in assay [7], in assay [9] and in assay [10] was inactive. Besides, the outcome in assay [11] and in assay [13] was inactive.
With `CC(=O)[O-].CC(=O)[O-].O.O.[Cd+2]`, the Potency in assay [16] was 0.214 µM (active). Moreover, the outcome in [3], in assay [4], in [6], in assay [7], in assay [10] and in [11] was inactive. The outcome in [13] was inactive. Also, the Potency result in [5], in assay [8] and in assay [14] was “inactive” each time.
For the compound `CN(C)C(=S)[S-].CN(C)C(=S)[S-].[Cu+2]`, the Potency entry in [15] and in assay [17] was “inactive” each time. In addition, the figures for the Potency in assay [16] and in assay [2] were 0.836 µM (active) and 0.592 µM (active), respectively. Besides, in assay [3], the fluorescence, relative to Rose Bengal is 0.166% [at 18.6 µM]. Also, the results for the fluorescence, % of fluorescein control in [4] and in assay [13] were -0.0148% [at 18.6 µM] and 0.0404% [at 18.6 µM], respectively. Further, the fluorescence, % of triamterene in assay [5] was -0.0228% [at 18.6 µM]. The fluorescence, % of fluorescent control was 0.0936% [at 18.6 µM] in assay [6]; -0.0097% [at 18.6 µM] in assay [8]; 0.0139% [at 18.6 µM] in assay [10]; -0.0974% [at 18.6 µM] in [12]; 0.125% [at 18.6 µM] in assay [14]. For the same compound, the fluorescence, % of fluorescein in assay [7] was -0.0159% [at 18.6 µM]. Further, the fluorescence, % of Rose Bengal in assay [11] is 0.0949% [at 18.6 µM].
